This is an account of results in publication PMC3795721, “Screening for Protein-DNA Interactions by Automatable DNA-Protein Interaction ELISA”.

AT4G31550, sequence (Q9SV15 228-325): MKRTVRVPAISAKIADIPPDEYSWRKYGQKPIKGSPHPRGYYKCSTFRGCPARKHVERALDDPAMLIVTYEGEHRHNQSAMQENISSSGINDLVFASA

This test has as its target AT4G31550 (Arabidopsis thaliana, UniProt Q9SV15 228-325). The experiment in a line: DPI-ELISA; DPI-ELISA, streptavidin 384-well plate, 1-2 pmol biotinylated dsDNA per well, crude native E. coli extract, anti-His detection; buffer as in Brand et al. [46],; high values mean tight binding. Conditions: tags: C-terminal His (pET-DEST42); label: 5' biotin on forward strand; dsDNA, one strand shown.
The sequence AAAAAATAAACGTGTTCATACTTAGTAAAA yielded a binding signal of 0.61 ± 0.0707 absorbance.

For the sequence AAAAAAGGCTGTGGCCAATGTTCGTAAAAA, the binding signal is 0.55 ± 0.0566 absorbance.

As for AAAAAAGGGAGTCATGCTTCTTGTTTAAAA, the binding signal was determined as 0.645 ± 0.0919 absorbance.

With AAAAAAGGAAAACGAGTTCATCTGGTAAAA, the binding signal was 0.585 ± 0.134 absorbance.

AAAAAAATCTCACTCCTGGTCCCCATAAAA gave a binding signal of 0.56 ± 0.099 absorbance.

As for AAAAAAGTCGTCACGCACGTGAATACAAAA, the binding signal turned out to be 1.15 ± 0.0141 absorbance.

Sequence AAAAAACCCATCCTTCGTTCCATCGTAAAA came in with a binding signal of 0.76 ± 0.141 absorbance.

Take AAAAAAGTCGTTACACGTATGCGTGCAAAA: the binding signal amounted to 1.5 ± 0.0566 absorbance.

For AAAAAAAACTGTCGCCCCCGGCTGGCAAAA, the binding signal was 0.545 ± 0.12 absorbance.

AAAAAAATTACGCGGGATCGCCAAAA gave a binding signal of 0.6 ± 0.0566 absorbance.

AAAAAAATGATTGCCAATGCTCGCAAAAAA: the binding signal was 0.73 ± 0.156 absorbance.

As for AAAAAAACTCACGGCGTCACTATGGTAAAA, the binding signal came to 0.585 ± 0.12 absorbance.

The sequence AAAAAACGGTCGCGATCGTTAATGATAAAA had a binding signal of 0.75 ± 0.17 absorbance.

For AAAAAATTCGTTTTTCGTCTTTCATTAAAA, the binding signal worked out at 0.7 ± 0.156 absorbance.

AAAAAATTCCGCGTGTATGTGTACGTAAAA displayed a binding signal of 0.72 ± 0.212 absorbance.

With AAAAAACCAGTCTACACCGCTGTAGGAAAA, the binding signal is 0.705 ± 0.0919 absorbance.

The sequence AAAAAACCACCCAGTCTGTTTCTACTAAAA displayed a binding signal of 0.54 ± 0.141 absorbance.

In turn, AAAAAATGTATTCGTGTCCACTCCATAAAA registered a binding signal of 0.53 ± 0.0707 absorbance.

The sequence AAAAAACTCTTAAGGAAAGTTCCGACAAAA came in with a binding signal of 0.645 ± 0.12 absorbance.

AAAAAATGGTTTCAATTTTCCGTCCGAAAA displayed a binding signal of 0.405 ± 0.0778 absorbance.

On to AAAAAATTTTGTGGTGTTTCGCCACCAAAA, for which the binding signal was found to be 0.715 ± 0.0495 absorbance.

For AAAAAAAAGTGCCAACGTTCAAGAAAAA, the binding signal came to 0.38 ± 0.099 absorbance.

The sequence AAAAAATATTCGCCGGTAGCCACGCTAAAA came in with a binding signal of 0.565 ± 0.12 absorbance.

AAAAAAAGTCTGCGGCTGCAGGGCGGAAAA registered a binding signal of 1.91 ± 0.368 absorbance.

Take AAAAAACTACAACCTGCGCGGTGGTCAAAA: the binding signal came to 0.775 ± 0.0636 absorbance.

AAAAAAGTCATTATAACCCAAACTCTAAAA gave a binding signal of 0.5 ± 0.113 absorbance.

As to AAAAAATCACAATACCTTCTCGTCATAAAA, the binding signal was 0.58 ± 0.113 absorbance.

Consider AAAAAAGGGTTTAGATGTCCTTCAAAAAAA, for which the binding signal turned out to be 0.59 ± 0.099 absorbance.

Take AAAAAATGGAAAGACCTATACCGGTCAAAA: the binding signal turned out to be 1.09 ± 0.17 absorbance.

AAAAAAATCCGATCGATGCATATATAAAA came in with a binding signal of 0.725 ± 0.106 absorbance.

With AAAAAATGTCTTCTTACACCCTCTAGAAAA, the binding signal worked out at 0.68 ± 0.0707 absorbance.

For AAAAAAATCCCACTTCATTCTAAAAA, the binding signal was 0.6 ± 0.0707 absorbance.

AAAAAACGTATTGATGTCTATTTCAAAAAA returned a binding signal of 0.575 ± 0.0919 absorbance.

As to AAAAAATGTTGTTGCTGTTGGTCCTAAAAA, the binding signal is 0.695 ± 0.0778 absorbance.

In turn, AAAAAAGTTTCTGCTTTCCCTTTCGTAAAA came in with a binding signal of 0.665 ± 0.205 absorbance.

For AAAAAAACTTTCTATTCTGGATAAGTAAAA, the binding signal came to 0.625 ± 0.134 absorbance.

Sequence AAAAAACGCTTTCAGTTTTGATCTTAAAAA registered a binding signal of 0.495 ± 0.0778 absorbance.

AAAAAATTGTGCCTCTGCCCTCGCCTAAAA had a binding signal of 0.62 ± 0.127 absorbance.
